# According to ChEMBL document CHEMBL1961873, “Compounds: GSK PKIS; Assays: Nanosyn kinase panel” (2012):
# Columns and labels:
# [1] = biological target: T1, Inhibitor of nuclear factor kappa-B kinase subunit epsilon (Homo sapiens) (UniProt Q14164); settings: at 1 µM;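 also: reported values are averaged percent inhibition figures against human IKKε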
# T1 sequence (whole entry): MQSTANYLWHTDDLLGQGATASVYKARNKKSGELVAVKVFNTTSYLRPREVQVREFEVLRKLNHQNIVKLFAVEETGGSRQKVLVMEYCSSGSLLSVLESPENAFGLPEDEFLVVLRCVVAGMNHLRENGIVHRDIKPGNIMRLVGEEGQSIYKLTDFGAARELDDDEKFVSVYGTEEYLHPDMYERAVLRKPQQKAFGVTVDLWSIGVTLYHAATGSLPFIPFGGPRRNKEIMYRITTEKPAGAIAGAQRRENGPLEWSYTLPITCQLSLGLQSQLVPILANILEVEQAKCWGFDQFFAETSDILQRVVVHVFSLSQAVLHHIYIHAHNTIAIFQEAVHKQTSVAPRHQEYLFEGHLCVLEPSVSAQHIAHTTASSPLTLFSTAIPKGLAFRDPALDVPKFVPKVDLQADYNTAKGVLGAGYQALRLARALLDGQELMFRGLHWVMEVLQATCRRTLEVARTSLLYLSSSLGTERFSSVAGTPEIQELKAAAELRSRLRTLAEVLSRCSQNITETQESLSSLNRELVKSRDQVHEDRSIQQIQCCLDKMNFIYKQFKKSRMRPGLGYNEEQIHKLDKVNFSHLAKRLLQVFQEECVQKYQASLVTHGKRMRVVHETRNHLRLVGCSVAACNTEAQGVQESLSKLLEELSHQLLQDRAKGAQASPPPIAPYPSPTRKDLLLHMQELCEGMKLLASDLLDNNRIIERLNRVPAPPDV
# [2] = biological target: T2, Serine/threonine-protein kinase Nek1 (Homo sapiens) (UniProt Q96PY6); settings: at 0.1 µM
# T2 sequence (whole entry): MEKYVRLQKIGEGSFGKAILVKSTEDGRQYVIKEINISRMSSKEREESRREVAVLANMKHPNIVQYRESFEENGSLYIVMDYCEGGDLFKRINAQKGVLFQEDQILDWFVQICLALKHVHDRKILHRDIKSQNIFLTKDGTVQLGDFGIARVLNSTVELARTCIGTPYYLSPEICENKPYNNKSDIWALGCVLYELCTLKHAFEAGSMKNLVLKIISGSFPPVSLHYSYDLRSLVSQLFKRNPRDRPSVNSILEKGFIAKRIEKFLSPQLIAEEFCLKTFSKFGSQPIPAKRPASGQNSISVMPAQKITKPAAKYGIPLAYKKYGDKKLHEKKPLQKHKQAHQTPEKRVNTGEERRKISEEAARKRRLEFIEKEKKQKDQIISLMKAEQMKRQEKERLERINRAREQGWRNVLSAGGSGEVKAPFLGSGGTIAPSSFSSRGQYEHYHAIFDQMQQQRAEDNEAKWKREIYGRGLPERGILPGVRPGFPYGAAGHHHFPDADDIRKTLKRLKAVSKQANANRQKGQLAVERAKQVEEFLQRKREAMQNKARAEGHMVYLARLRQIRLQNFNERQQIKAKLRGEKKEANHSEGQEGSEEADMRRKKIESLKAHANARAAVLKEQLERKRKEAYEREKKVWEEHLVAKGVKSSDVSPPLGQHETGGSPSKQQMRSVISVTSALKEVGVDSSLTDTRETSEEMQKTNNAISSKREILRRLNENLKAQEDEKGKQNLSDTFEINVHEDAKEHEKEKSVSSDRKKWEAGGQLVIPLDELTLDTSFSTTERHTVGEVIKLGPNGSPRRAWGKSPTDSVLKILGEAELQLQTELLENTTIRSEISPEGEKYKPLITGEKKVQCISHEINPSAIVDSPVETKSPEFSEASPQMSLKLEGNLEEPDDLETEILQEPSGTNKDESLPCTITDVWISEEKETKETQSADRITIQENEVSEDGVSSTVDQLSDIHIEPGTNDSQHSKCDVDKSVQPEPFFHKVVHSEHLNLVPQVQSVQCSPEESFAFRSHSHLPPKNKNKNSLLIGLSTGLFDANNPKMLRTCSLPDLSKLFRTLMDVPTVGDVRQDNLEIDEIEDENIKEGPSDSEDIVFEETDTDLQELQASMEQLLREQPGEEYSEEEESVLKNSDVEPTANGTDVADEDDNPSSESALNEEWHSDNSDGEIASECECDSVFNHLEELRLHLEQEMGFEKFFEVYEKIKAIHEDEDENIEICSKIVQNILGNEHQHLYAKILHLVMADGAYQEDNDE
# [3] = biological target: T2, Serine/threonine-protein kinase Nek1 (Homo sapiens); settings: at 1 µM
# [4] = biological target: T3, Serine/threonine-protein kinase Nek2 (Homo sapiens) (UniProt P51955); settings: at 0.1 µM
# T3 sequence (whole entry): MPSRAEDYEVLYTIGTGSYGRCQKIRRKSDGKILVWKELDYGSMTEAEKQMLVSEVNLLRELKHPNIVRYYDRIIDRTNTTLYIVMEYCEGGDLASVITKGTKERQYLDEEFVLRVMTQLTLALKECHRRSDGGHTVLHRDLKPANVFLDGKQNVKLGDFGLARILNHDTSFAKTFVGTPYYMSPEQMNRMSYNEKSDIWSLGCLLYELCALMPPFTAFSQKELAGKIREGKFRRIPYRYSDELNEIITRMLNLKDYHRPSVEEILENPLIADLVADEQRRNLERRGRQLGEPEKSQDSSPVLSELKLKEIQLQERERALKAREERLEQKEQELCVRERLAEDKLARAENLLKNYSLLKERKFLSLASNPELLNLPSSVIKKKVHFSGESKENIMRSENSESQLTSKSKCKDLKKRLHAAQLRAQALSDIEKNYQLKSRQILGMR
# [5] = biological target: T3, Serine/threonine-protein kinase Nek2 (Homo sapiens); settings: at 1 µM
# [6] = biological target: Serine/threonine-protein kinase Nek6 (Homo sapiens) (UniProt Q9HC98); settings: at 0.1 µM
# Chain of Serine/threonine-protein kinase Nek6 (Homo sapiens) (Q9HC98 whole entry): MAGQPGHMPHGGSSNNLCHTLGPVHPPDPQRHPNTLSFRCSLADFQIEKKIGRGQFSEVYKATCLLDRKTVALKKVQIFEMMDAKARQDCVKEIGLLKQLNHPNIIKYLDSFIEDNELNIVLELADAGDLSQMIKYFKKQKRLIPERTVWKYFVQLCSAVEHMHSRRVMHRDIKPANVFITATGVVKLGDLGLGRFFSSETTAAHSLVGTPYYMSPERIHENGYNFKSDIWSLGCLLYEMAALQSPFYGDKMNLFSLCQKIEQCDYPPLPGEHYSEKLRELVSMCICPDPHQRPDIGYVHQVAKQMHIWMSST
# [7] = biological target: Serine/threonine-protein kinase Nek6 (Homo sapiens) (UniProt Q9HC98); settings: at 1 µM
# [8] = biological target: Serine/threonine-protein kinase Nek7 (Homo sapiens) (UniProt Q8TDX7); settings: at 0.1 µM
# Chain of Serine/threonine-protein kinase Nek7 (Homo sapiens) (Q8TDX7 whole entry, looked up): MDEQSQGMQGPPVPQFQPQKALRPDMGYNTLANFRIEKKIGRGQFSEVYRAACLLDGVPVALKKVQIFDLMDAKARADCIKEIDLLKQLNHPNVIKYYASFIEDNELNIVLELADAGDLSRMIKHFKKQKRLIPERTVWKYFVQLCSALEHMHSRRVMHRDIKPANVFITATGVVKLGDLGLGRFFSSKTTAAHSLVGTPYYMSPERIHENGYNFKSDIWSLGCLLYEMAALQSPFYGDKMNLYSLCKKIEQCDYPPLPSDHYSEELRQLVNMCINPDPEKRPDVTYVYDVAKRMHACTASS
# [9] = biological target: Serine/threonine-protein kinase Nek7 (Homo sapiens) (UniProt Q8TDX7); settings: at 1 µM
# [10] = biological target: T4, Serine/threonine-protein kinase Nek9 (Homo sapiens) (UniProt Q8TD19); settings: at 0.1 µM;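 also: reported value is the mean percent inhibition of NEK9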
# T4 sequence (whole entry): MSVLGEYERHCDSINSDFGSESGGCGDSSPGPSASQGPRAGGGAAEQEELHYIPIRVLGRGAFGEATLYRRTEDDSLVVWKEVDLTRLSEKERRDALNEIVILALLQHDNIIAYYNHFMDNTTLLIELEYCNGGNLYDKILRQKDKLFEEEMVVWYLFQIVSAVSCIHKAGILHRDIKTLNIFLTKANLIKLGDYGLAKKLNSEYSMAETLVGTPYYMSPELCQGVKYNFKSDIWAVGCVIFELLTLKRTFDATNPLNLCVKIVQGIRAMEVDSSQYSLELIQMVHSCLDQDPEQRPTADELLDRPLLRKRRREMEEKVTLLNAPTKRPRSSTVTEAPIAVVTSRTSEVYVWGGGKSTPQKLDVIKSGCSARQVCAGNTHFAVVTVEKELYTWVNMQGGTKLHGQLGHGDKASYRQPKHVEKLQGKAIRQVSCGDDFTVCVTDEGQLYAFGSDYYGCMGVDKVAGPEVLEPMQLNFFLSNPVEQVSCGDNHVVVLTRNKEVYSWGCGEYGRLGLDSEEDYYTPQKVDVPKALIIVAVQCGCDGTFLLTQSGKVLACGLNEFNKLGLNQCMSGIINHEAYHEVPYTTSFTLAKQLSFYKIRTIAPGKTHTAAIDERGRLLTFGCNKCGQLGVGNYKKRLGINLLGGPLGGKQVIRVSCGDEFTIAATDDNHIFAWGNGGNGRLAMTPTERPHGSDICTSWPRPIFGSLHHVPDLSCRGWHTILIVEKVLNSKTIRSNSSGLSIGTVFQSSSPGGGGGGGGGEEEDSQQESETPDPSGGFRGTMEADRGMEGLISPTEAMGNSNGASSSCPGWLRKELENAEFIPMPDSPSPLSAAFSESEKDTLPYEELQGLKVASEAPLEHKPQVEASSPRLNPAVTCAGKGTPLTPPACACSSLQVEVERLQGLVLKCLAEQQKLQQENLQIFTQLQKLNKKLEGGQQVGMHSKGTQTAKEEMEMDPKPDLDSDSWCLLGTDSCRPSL
SMILES,inhibition [1],inhibition [2],inhibition [3],inhibition [4],inhibition [5],inhibition [6],inhibition [7],inhibition [8],inhibition [9],inhibition [10]
CNC(=O)c1cncc(/C=C/c2ccccc2C)c1,5.71%,2.13%,4.28%,4.96%,5.88%,1.4%,3.73%,1.08%,4.03%,3.46%
CC1=C(C(=O)Nc2ccc3[nH]ncc3c2)C(c2ccc(F)cc2)N=C(c2ccc(C(F)(F)F)nc2)N1 (stereo not given),3.45%,1.75%,1.45%,3.41%,2.65%,1.87%,-0.45%,3.08%,2.92%,2.7%
COc1cc(N2CCN(C(C)C)CC2)ccc1Nc1nc(Nc2cccc(F)c2C(=O)O)c2cc[nH]c2n1,7.25%,2.08%,5.01%,5.22%,3.86%,2.61%,5.14%,3.58%,3.43%,9.89%
c1cnn2ncc(-c3ccnc(NCCCN4CCOCC4)n3)c2c1,13.4%,1.91%,0.27%,4.15%,4.3%,0.45%,2.66%,5.96%,1.47%,14.8%
NS(=O)(=O)c1ccc(N/N=C2\C(=O)Nc3cccc(CCc4ccncc4)c32)cc1,3.03%,2.1%,1.7%,1.25%,0.63%,-2.2%,-0.1%,0.71%,0.86%,2.93%
CCN1CCC(C(=O)Nc2n[nH]c3nnc(-c4cccc(F)c4F)cc23)CC1,-0.18%,-1.35%,-0.79%,-0.66%,-0.65%,1.25%,-1.06%,-0.06%,-1.15%,4.77%
CCS(=O)(=O)c1ccc(OC)c(Nc2ncc(-c3cccc(F)c3)o2)c1,8.87%,4.05%,5.27%,6.14%,7.08%,-1.8%,1.24%,4.07%,0.27%,7.49%
O=C(O[C@H]1CN[C@H](C#Cc2cc3ncnc(Nc4ccc(OCc5cccc(F)c5)c(Cl)c4)c3s2)C1)N1CCOCC1,9.71%,3.33%,4.01%,6.18%,8.23%,1.15%,2.74%,4.68%,3.68%,5.79%
